# Results published in PubChem BioAssay (EPA / NIEHS).
# Results filed as inconclusive are left out. Activity calls are given as the source filed them. The calls were made as follows, unless noted: active = hit-call score of the fitted dose curve at least 0.9, where 1 is the maximum; inactive = score below 0.9.
# Assays:
# [1] = read-out: sulfotransferase 2A1 (SULT2A1), SULT2A1 (gene 6822); assay: LTEA_HepaRG_SULT2A1: Life Technologies and Expression Analysis (LTEA) Assay for sulfotransferase 2A1 (SULT2A1) using HepaRG (AID 2283531); settings: mRNA level, 48 h; actives raise or lower the signal
# Method in brief: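 Differentiated human HepaRG cells in serum-free induction medium were exposed for 48 h to eight half-log concentrations (top 100 uM, 0.5% DMSO). SULT2A1 mRNA was measured by qRT-PCR, normalized to ACTB, GAPDH and POLR2A, and fitted bidirectionally against DMSO.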
# [2] = read-out: Transforming Growth Factor (TGFA), TGFA (gene 7039); assay: LTEA_HepaRG_TGFA: Life Technologies and Expression Analysis (LTEA) Assay for Transforming Growth Factor (TGFA) using HepaRG (AID 2283532); settings: mRNA level, 48 h; actives raise or lower the signal
# Method in brief: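 TGFA transcript quantified by qRT-PCR (Fluidigm arrays) against three housekeeping genes, after 48 hours chemical treatment of HepaRG cells. Top concentration 100 uM with half-log dilutions, 8 points, duplicates, 0.5% DMSO.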
# [3] = read-out: Transforming Growth Factor (TGFB1), TGFB1 (gene 7040); assay: LTEA_HepaRG_TGFB1: Life Technologies and Expression Analysis (LTEA) Assay for Transforming Growth Factor (TGFB1) Transporter using HepaRG (AID 2283533); settings: mRNA level, 48 h; actives raise or lower the signal
# Method in brief: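 Differentiated human HepaRG cells in serum-free induction medium were exposed in duplicate for 48 h to eight concentrations (top 100 uM, half-log steps, 0.5% DMSO). TGFB1 mRNA was quantified by qRT-PCR, normalized to ACTB, GAPDH, POLR2A, and fitted bidirectionally against DMSO.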
# [4] = read-out: TIMP1, TIMP1 (gene 7076); assay: LTEA_HepaRG_TIMP1: Life Technologies and Expression Analysis (LTEA) Assay for TIMP1 using HepaRG (AID 2283534); settings: mRNA level, 48 h; actives raise or lower the signal;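 also: TaqMan qRT-PCR signal normalized to ACTB GAPDH and POLR2A housekeeping genes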
# Method in brief: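 Differentiated human HepaRG cells in serum-free induction medium were exposed 48 h to chemicals (8 half-log concentrations, top 100 uM, 0.5% DMSO). TIMP1 mRNA was quantified by TaqMan qRT-PCR, normalized to ACTB/GAPDH/POLR2A; bidirectional fit versus DMSO.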
# [5] = read-out: Tumor necrosis factor receptor 1 (TNFRSF1A), TNFRSF1A (gene 7132); assay: LTEA_HepaRG_TNFRSF1A: Life Technologies and Expression Analysis (LTEA) Assay for Tumor necrosis factor receptor 1 (TNFRSF1A) using HepaRG (AID 2283535); settings: mRNA level, 48 h; actives raise or lower the signal
# Method in brief: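 Differentiated human HepaRG cells were exposed in duplicate for 48 h in serum-free induction medium to eight concentrations (top 100 uM, half-log steps, 0.5% DMSO). TNFRSF1A mRNA was quantified by qRT-PCR, normalized to ACTB, GAPDH and POLR2A, then fitted bidirectionally against DMSO.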
# [6] = read-out: Thyroid Hormone Responsive (THRSP), THRSP (gene 7069); assay: LTEA_HepaRG_THRSP: Life Technologies and Expression Analysis (LTEA) Assay for Thyroid Hormone Responsive (THRSP) using HepaRG (AID 2283536); settings: mRNA level, 48 h; actives raise or lower the signal
# Method in brief: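 THRSP transcript quantified by Fluidigm qRT-PCR against three housekeeping genes after 48 h chemical exposure of HepaRG cells in serum-free induction medium; eight-point half-log series, top 100 uM, 0.5% DMSO vehicle, duplicate wells.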
# [7] = read-out: Cellular tumor antigen p53 (Homo sapiens) (UniProt P04637); assay: LTEA_HepaRG_TP53: Life Technologies and Expression Analysis (LTEA) Assay for Tumor Protein P53 (TP53) using HepaRG (AID 2283537); settings: mRNA level, 48 h; actives raise or lower the signal
# Method in brief: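 Differentiated HepaRG cells in serum-free induction medium exposed 48 h in duplicate to 8 half-log concentrations, top 100 uM, 0.5% DMSO. TP53 mRNA by TaqMan qRT-PCR (Fluidigm), normalized to ACTB, GAPDH, POLR2A; fitted bidirectionally versus DMSO.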
# [8] = read-out: UDP glucuronosyltransferase (UGT1A1), UGT1A1 (gene 54658); assay: LTEA_HepaRG_UGT1A1: Life Technologies and Expression Analysis (LTEA) Assay for UDP glucuronosyltransferase (UGT1A1) using HepaRG (AID 2283538); settings: mRNA level, 48 h; actives raise or lower the signal
# Method in brief: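 Cells are plated, cultured 48 h, switched to serum-free induction medium, then dosed 48 h at eight concentrations (max 100 uM, 0.5% DMSO). RNA is isolated and UGT1A1 expression measured by qRT-PCR; changes versus DMSO are fitted in both directions.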
# [9] = read-out: UDP glucuronosyltransferase (UGT1A6), UGT1A6 (gene 54578); assay: LTEA_HepaRG_UGT1A6: Life Technologies and Expression Analysis (LTEA) Assay for UDP glucuronosyltransferase (UGT1A6) using HepaRG (AID 2283539); settings: mRNA level, 48 h; actives raise or lower the signal
# Method in brief: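 Human HepaRG cells were dosed for 48 h in serum-free induction medium with 0.5% DMSO vehicle, eight-point half-log series from 100 uM, in duplicate. UGT1A6 mRNA was measured by qRT-PCR, normalized to ACTB, GAPDH, POLR2A, and fitted bidirectionally against DMSO.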
# [10] = read-out: X-box binding protein 1 (XBP1), XBP1 (gene 7494); assay: LTEA_HepaRG_XBP1: Life Technologies and Expression Analysis (LTEA) Assay for X-box binding protein 1 (XBP1) using HepaRG (AID 2283540); settings: mRNA level, 48 h; actives raise or lower the signal
# Method in brief: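 Differentiated human HepaRG cells in serum-free induction medium were exposed in duplicate for 48 h to eight half-log concentrations up to 100 uM in 0.5% DMSO. XBP1 mRNA was quantified by qRT-PCR, normalised to ACTB, GAPDH and POLR2A, with bidirectional fitting against DMSO.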
# [11] = LTEA_HepaRG_LDH_cytotoxicity: Cytotoxicity Assessment in the Life Technologies and Expression Analysis (LTEA) Assay (AID 2283563; active = hit-call score of the fitted dose curve at least 0.9, where 1 is the maximum)
# Method in brief: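 Differentiated human HepaRG cells, plated 48 h beforehand, were switched to serum-free induction medium and exposed for 48 h to eight half-log concentrations (top 100 uM) in 0.5% DMSO. LDH was measured in spent medium; activity was fitted relative to DMSO vehicle.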
# [12] = TOX21_p53_BLA_p2_viability: Viability Assessment in the Tox21 HCT-116 p53 Agonism Beta-lactamase Assay, Phase 2 (AID 2283591; active = hit-call score of the fitted dose curve at least 0.9, where 1 is the maximum;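 also: compound exposure lasted 16 h at 37 °C; actives lower the ATP signal meaning cytotoxicity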)
# Method in brief: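 Cytotoxicity readout: CellTiter-Glo ATP luminescence, 30 min at room temperature, after the beta-lactamase read. Cells were HCT116 exposed 16 h at 37C to compounds pin-transferred at 217-fold dilution from DMSO stocks.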
# [13] = target: Cellular tumor antigen p53 (Homo sapiens) (UniProt P04637); assay: TOX21_p53_BLA_p2_ratio: Tox21 HCT-116 p53 Agonism Beta-lactamase Assay, Ratio, Phase 2 (AID 2283592; active = hit-call score of the fitted dose curve at least 0.9, where 1 is the maximum)
# Method in brief: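 Ratio endpoint: beta-lactamase cleavage of CCF4-AM, blue (460 nm) over green (530 nm). HCT116 reporter line; 16 h treatment, 37C; substrate 2 h RT.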
# [14] = TOX21_p53_BLA_p3_viability: Viability Assessment in the Tox21 HCT-116 p53 Agonism Beta-lactamase Assay, Phase 3 (AID 2283593; active = hit-call score of the fitted dose curve at least 0.9, where 1 is the maximum;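 also: cells exposed to compound for 16 h before reading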)
# Method in brief: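 Cellular ATP was quantified by CellTiter-Glo luminescence, read after 30 min at room temperature. Beforehand, HCT116 cells (4000/well) received compound 5 h post-seeding, 217-fold diluted from DMSO, then incubated 16 h at 37C.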
# [15] = target: Cellular tumor antigen p53 (Homo sapiens) (UniProt P04637); assay: TOX21_p53_BLA_p3_ratio: Tox21 HCT-116 p53 Agonism Beta-lactamase Assay, Ratio, Phase 3 (AID 2283596; active = hit-call score of the fitted dose curve at least 0.9, where 1 is the maximum)
# Method in brief: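 Cells were seeded at 4000/well, rested 5 h at 37C, then dosed with DMSO compound solutions (217-fold dilution) for 16 h. CCF4-AM substrate was loaded for 2 h at room temperature, and the 460/530 nm emission ratio was fitted for gain of signal versus DMSO.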
# [16] = TOX21_p53_BLA_p4_viability: Viability Assessment in the Tox21 HCT-116 p53 Agonism Beta-lactamase Assay, Phase 4 (AID 2283597; active = hit-call score of the fitted dose curve at least 0.9, where 1 is the maximum;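 also: hits lower the luminescence signal meaning cytotoxicity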)
# Method in brief: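 Cytotoxicity was inferred from loss of CellTiter-Glo luminescence. HCT116 cells had been dosed with compounds after 5 h plating, incubated 16 h at 37C and 5% CO2, and exposed to the CCF4-AM substrate for 2 h.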
# [17] = target: Cellular tumor antigen p53 (Homo sapiens) (UniProt P04637); assay: TOX21_p53_BLA_p5_ratio: Tox21 HCT-116 p53 Agonism Beta-lactamase Assay, Ratio, Phase 5 (AID 2283599; active = hit-call score of the fitted dose curve at least 0.9, where 1 is the maximum)
# Method in brief: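 Beta-lactamase reporter ratio (blue 460 nm over green 530 nm, 405 nm excitation) after 2 h CCF4-AM loading, in HCT-116 cells exposed 16 h at 37 C to compounds pinned at 217-fold dilution. Increases relative to DMSO baseline scored.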
# [18] = target: Cellular tumor antigen p53 (Homo sapiens) (UniProt P04637); assay: TOX21_p53_BLA_p4_ratio: Tox21 HCT-116 p53 Agonism Beta-lactamase Assay, Ratio, Phase 4 (AID 2283601; active = hit-call score of the fitted dose curve at least 0.9, where 1 is the maximum)
# Method in brief: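 Signal is the blue/green (460nm/530nm) ratio of cleaved versus uncleaved CCF4-AM substrate, read after 2 h substrate loading. Cells were HCT116 carrying the p53-responsive beta-lactamase reporter, dosed 16 h at 37C, 5% CO2; CellTiter-Glo measured in parallel.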
# Sequence of Cellular tumor antigen p53 (Homo sapiens) (P04637 whole entry, looked up): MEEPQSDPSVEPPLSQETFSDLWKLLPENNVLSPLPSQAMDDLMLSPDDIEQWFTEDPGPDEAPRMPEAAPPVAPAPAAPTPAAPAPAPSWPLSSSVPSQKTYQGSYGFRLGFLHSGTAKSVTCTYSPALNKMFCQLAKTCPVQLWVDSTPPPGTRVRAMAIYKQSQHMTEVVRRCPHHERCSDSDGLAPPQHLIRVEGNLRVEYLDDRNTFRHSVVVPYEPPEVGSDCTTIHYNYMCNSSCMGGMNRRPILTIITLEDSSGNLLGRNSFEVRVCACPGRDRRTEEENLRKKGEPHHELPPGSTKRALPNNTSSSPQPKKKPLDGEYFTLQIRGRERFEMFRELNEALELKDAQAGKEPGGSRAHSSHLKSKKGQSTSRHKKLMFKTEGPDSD
smiles,measurement,setting,value
c1cc[n+]2c(c1)-c1cccc[n+]1CC2,outcome,[1],inactive
same,outcome,[2],inactive
same,outcome,[3],inactive
same,outcome,[4],inactive
same,outcome,[5],inactive
same,outcome,[6],inactive
same,outcome,[7],inactive
same,outcome,[8],inactive
same,outcome,[9],inactive
same,outcome,[10],inactive
same,outcome,[11],inactive
same,outcome,[12],inactive
same,outcome,[13],inactive
same,outcome,[14],inactive
same,outcome,[15],inactive
same,AC50,[16],20 µM (active)
same,outcome,[17],inactive
same,outcome,[18],inactive
